High-throughput results as filed in PubChem.
KB-V1 cytotox: kills drug-selected multidrug resistant KB-V1 cells | KB-V1 MDR cells viability, CellTiter-Glo, 72 h | actives 3.4% (n = 400,000) | AID 1347076 | Potency, µM (doses to about 46.1 µM), most hits filed as cytotoxic; note: % is set by controls: 0 for no effect and ±100 for the full control effect; nearly all actives have a fitted effect of over 60% in size
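Luminescent ATP read-out (CellTiter-Glo, 10 min) measures survival of drug-selected KB-V1 MDR cells after 72 h, 37 degrees C compound exposure. Medium: phenol-red-free DMEM, 10% FBS. Values from fitted concentration-response curves.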
HT1080 IDH1KD tx: kills HT-1080 cells with IDH1 knockdown; HT-1080 IDH1 knockdown viability, ATP luminescence, 48 h; Potency, µM (series often up to 46.1 µM), for inactives: top-dose activity, negative = toxicity, hits mostly cytotoxic; actives 2% (n = 360,000); AID 686971;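 note: 0% = DMSO wells and -100% = cell-free medium wells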
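In this qHTS, HT-1080 cells depleted of IDH1 are exposed for 48 h at 37 °C to compound titrations. Toxicity is scored from CellTiter-Glo luminescence, with DMSO as full viability and medium alone as none.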
ATXN viability: viability counter-screen for ATXN expression inhibitors; S2 cells (HEK-293 line with an ATXN2-luciferase reporter) viability, CellTiter-Fluor protease fluorescence, 24 h; actives 0.49% (n = 400,000); Potency, µM (top dose mostly 56.7 µM), usual class: cytotoxic; AID 651635; note: nearly all actives have a fitted effect of over 40% in size
ATXN2 expr inh: reduces ATXN2 reporter expression in HEK-293 cells; HEK-293 ATXN2-luciferase reporter, luminescence, 24 h; Potency, µM (series often up to 57 µM), inactives show top-dose activity change, negative = inhibition, hits mostly inhibitors; actives 0.72% (n = 360,000); AID 1745845; note: % is set by controls: 0 for no effect and ±100 for the full control effect; nearly all actives have a fitted effect of over 55% in size
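ATXN2-luciferase reporter cells (luciferase flanked by upstream and downstream ATXN2 gene portions) were treated 24 h at 37 °C with compounds at up to 57 uM. SteadyGlo luminescence gave expression; GF-AFC fluorescence gave viability.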
KB-3-1 tox: kills parental KB-3-1 adenocarcinoma cells. KB-3-1 viability, CellTiter-Glo ATP luminescence, 72 h. Potency, µM (doses to about 46.1 µM), actives largely listed as cytotoxic. actives 1.4% (n = 400,000). AID 1347075; note: % is set by controls: 0 for no effect and ±100 for the full control effect; nearly all actives have a fitted effect of over 60% in size
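Multi-concentration cytotoxicity screen in KB-3-1 cells grown in DMEM lacking phenol red with 10% FBS. After 72 h at 37 °C with compound, ATP-dependent luminescence was recorded.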
HT1080-NT tox: kills 2HG-producing HT-1080-NT fibrosarcoma cells; HT-1080-NT fibrosarcoma viability, CellTiter-Glo ATP luminescence, 48 h; Potency, µM (doses to about 46.1 µM), for the others: at the highest dose activity, negative = less viability, hits mostly cytotoxic; actives 1.6% (n = 360,000); AID 686970;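 note: NT is the 2HG producing partner of a matched IDH1 knockdown line; 0% = DMSO-treated cells and -100% = media-only wells without cells; nearly all actives have a fitted effect of over 55% in size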
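Viability of the 2HG-overproducing fibrosarcoma line after 48 hours of compound exposure at 37 degrees C was determined by luminescence with CellTiter-Glo, and concentration-effect curves were then fitted and categorized.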
An asterisk follows results filed as active; i = inactive; ? = inconclusive; / = not tested or not shown; [ ] = another dose, or the depositor's remark. Most compounds without a hit are left out; they make up all but 6.2% or so of the library. Calls come from the whole dose curve; as a rule, active = well fitted curve in the direction sought with a large enough effect; inconclusive = small, poorly fitted or top-dose-only effect, or another doubt; inactive = no such curve, though single readings can be large; an effect the other way counts as inactive or inconclusive. Potency is the fitted concentration of half-maximal effect.

SMILES	KB-V1 cytotox	HT1080 IDH1KD tx	ATXN viability	ATXN2 expr inh	KB-3-1 tox	HT1080-NT tox
O=C(Nc1ncnc2c1C(c1ccccc1)c1c(ccc3ccccc13)O2)c1ccccc1 (stereo unspecified)	?	/	?	?	13µM*	/
c1ccc2[nH]c(-c3cscn3)nc2c1	i	2%	i	2%	i	3%
O=C(COc1ccc(F)cc1)N1c2ccccc2CCc2ccccc21	i	1%	?	/	i	-1%
CCn1ncc(Cl)c1C(=O)NC(=S)Nc1ccccc1Br	16µM*	0%	i	30%	?	1%
CCOC(=O)[C@]12CCCC=C1N(Cc1cccc3ccccc13)C(=O)[C@H](CC(=O)N1CCCC1)C2	9.2µM*	-10%	?	-18%	i	-10%
CCC(=O)N1c2ccc(S(=O)(=O)N3CCN(c4ccc([N+](=O)[O-])cc4)CC3)cc2CC1C (stereo unspecified)	i	6.5µM*	i	/	i	?
Nc1c(C(=O)c2ccc(Cl)cc2)sc2c1c(=O)[nH]c(=O)n2-c1ccccc1	i	-8%	i	-14%	i	-1%
O=C1c2ccccc2C(=O)c2[nH]c(=O)[nH]c21	10µM*	6.5µM*	/	?	5.2µM*	9.2µM*
COCCOC(=O)c1[nH]c2c(c1C)C(=O)CC(c1ccccc1)C2 (stereo unspecified)	0.73µM*	1.3µM*	?	8%	0.92µM*	1.6µM*
CCOC(=O)C(=CNc1ccccc1C)C(=O)OCC	?	-8%	i	-9%	i	6%
NC(Cc1ccccc1)c1csc(NC(=O)c2cccc(OC(F)(F)F)c2)n1 (stereo unspecified)	?	?	?	?	?	15µM*
CS(=O)(=O)c1ccc(Nc2nc(C(N)COCc3ccccc3)cs2)cc1 (stereo unspecified)	i	-8%	i	6%	i	-14%
CC(C)Cn1c(=O)c(C(=O)N/N=C/c2cccc(F)c2)c(O)c2ccccc21	2.9µM*	-12%	i	-3%	12µM*	-9%
COc1ccc(CCNC(=O)CCc2c(C)nc3cc(-c4ccccc4OC)nn3c2C)c(OC)c1	i	/	?	?	i	/
COCCCNc1nc2c(-c3cccc(Br)c3)nnn2c2ccccc12	i	/	i	15%	i	/
CC(c1ccccc1)N1CCn2c(nc3cc(NC(=O)c4cccs4)ccc32)C1 (stereo unspecified)	?	17%[9.24 µM]	i	22%	i	?
CC(C)(C)c1ccc(-n2ncc3c2CCCC3NC(=O)CCN2CCCC2=O)cc1 (stereo unspecified)	i	18µM*	i	/	i	?
COc1ccc(OC)c(NS(=O)(=O)c2ccc3[nH]c4c(c3c2)CCCCC4)c1	16µM*	/	?	?	?	/
COc1cc(Nc2nc3ccccc3nc2NS(=O)(=O)c2ccc(NC(=O)c3ccc(C)c(OC)c3)cc2)cc(OC)c1	/	/	/	6%	/	/
Nc1nc(Cl)nc2c1ncn2[C@@H]1O[C@H](CO)[C@@H](O)[C@H]1F	/	/	/	0.0097µM*	/	/
COc1ccc2[nH]c(=O)c(C(c3nnnn3C3CCCC3)N(C)C3CCCCC3)cc2c1 (stereo unspecified)	5.2µM*	-1%	i	-6%	i	-1%
O=C(Nc1ccccc1N1CCOCC1)c1cc(-c2ccncc2)nc2ccccc12	18µM*	-26%	?	-35%	i	-26%
C1=Cc2ccccc2/C1=C\c1cc2c3c(c1)CCCN3CCC2	i	/	/	/	i	/
Cc1ccc(S(=O)(=O)C(CNC(=O)C(=O)NCCc2ccc(Cl)cc2)c2cccs2)cc1 (stereo unspecified)	i	/	i	5%	i	/
NC(=O)CCCn1c(C(=O)c2cc(Cl)c(N)c(Cl)c2)c2ccc([N+](=O)[O-])cc2[n+]1[O-]	i	?	28µM*	?	?	-23%
SMILES	KB-V1 cytotox	HT1080 IDH1KD tx	ATXN viability	ATXN2 expr inh	KB-3-1 tox	HT1080-NT tox
COc1ccc(-c2cc(C3CCN(CC(O)C(F)(F)F)CC3)[nH]n2)cc1 (stereo unspecified)	i	2%	i	/	i	-3%
NNC(=O)c1ccc2nc(-c3ccc(Br)cc3)cn2c1	i	?	?	-7%	i	18µM*
COc1ccc(/C=N/NC(=O)c2nc(-c3ccccc3)cc(-c3ccccc3)n2)cc1	i	-2%	i	-13%	i	-6%
O=C(COC(=O)c1cc(Cl)nc(Cl)c1)NC1CCCCCC1	i	15%	i	/	i	7%
O=C(/C=C/[C@H]1O[C@@H](n2ccc(=O)[nH]c2=O)[C@H](O)[C@@H]1O)NCCN1CCCCC1	i	25%	i	13%	i	16%
CCOC(=O)c1c(C)n(-c2ccc(C)cc2)c2ccc(O)c(CN(C)C)c12	i	16µM*	?	?	i	16µM*
COc1ccc(NC(=O)Cn2c(=O)oc3cc(S(=O)(=O)N4CCC(C)CC4)ccc32)c(OC)c1	i	/	/	/	?	/
Cc1cc(=O)oc2cc(OCC(=O)N3CC(C)OC(C)C3)ccc12 (stereo unspecified)	i	10%	i	-8%	i	13%
Cc1cccc(C)c1NC(=O)C(c1ccc(C#N)cc1)n1c(=O)c(-c2ccccc2)nc2ccccc21 (stereo unspecified)	i	-11%	/	/	i	-14%
O=C(Nc1ccc(Oc2ccccc2)cc1)Nc1nnc(-c2ccncc2)s1	i	/	/	/	?	/
CCc1cccc(NC(=O)C(Cc2ccccc2)NS(=O)(=O)c2cccs2)c1 (stereo unspecified)	?	/	?	-29%	i	/
Cc1c(Cl)c([N+](=O)[O-])nn1Cc1ccc(C(=O)Nc2ccc(Cl)cn2)o1	3.7µM*	-14%	i	-1%	i	0%
CS(=O)(=O)N1N=C(c2ccco2)CC1c1ccc(Cl)cc1 (stereo unspecified)	16µM*	-7%	i	29%	i	-1%
Cc1ccc(C)c(NC(=O)C(Sc2ncnc3ccccc23)c2ccccc2)c1 (stereo unspecified)	16µM*	3%	i	-3%	i	-5%
O=C(Nc1ccccc1)Nc1nnc(-c2ccncc2)s1	?	/	/	/	18µM*	/
COc1ccccc1NC(=O)/C(C#N)=C/c1cccn1C	i	-1%	i	-4%	i	0%
COc1cc2c3nnc(-c4ccccc4)c-3cn(Cc3ccccc3F)c2cc1OC	i	?	/	-19%[11.3 µM]	?	?
O=C(C1CC(c2ccc(F)cc2)=NO1)N1CCN(Cc2ccccc2)CC1 (stereo unspecified)	i	-7%	i	-13%	i	-1%
